Experimental findings from PubChem BioAssay AID540364 (The Scripps Research Institute Molecular Screening Center, 2011) are described below.

Hit rate of the full screen: of about 360,000 compounds, about 2,000 (0.56%) were called active.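 How the source made its calls: active means activation above the average of all compounds screened plus 3 SD, cutoff fixed separately per campaign (cut at about 7.5% in these data); inactive means the rest.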 Only a selection was taken, and actives are over-represented in it overall.

The assay in a line: GAA850 frataxin promoter reporter upregulation – cell-based, luciferase luminescence, HEK293 lucGAA850, primary screen (AID 540364).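 Further: 0% = DMSO wells and 100% = 10 µM SAHA wells.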 The settings on record: HEK293 lucGAA850 FXN promoter luciferase reporter, 24 h; at 6 µM; stronger effect = higher value; percent of 10 µM SAHA response. For orientation: A reporter such as luciferase makes a cellular process visible.
With `CSc1nc(N)c(C#N)c(-c2ccccc2Cl)c1C#N`, the activation was 16.1% (active).
As for `COc1ccc(Cl)cc1NC(=O)CN(C)C(=O)CCCc1c[nH]c2ccccc12`, the activation is 9.56% (active).
Take `COc1cccc(CNS(=O)(=O)c2cc3c(cc2C)n(C)c(=O)c(=O)n3C)c1`: the activation is -0.74% (inactive).
Then `CCCCCOc1ccc(CSC2=NCCN2)cc1[N+](=O)[O-]`, with 8.36% (active); and `CCC1C(=O)c2ccccc2N(C)C1=O` (configuration not stated), with 0.11% (inactive).
Take `O=[N+]([O-])/C=C/c1ccc2c(ccn2Cc2ccccc2)c1`: the activation is 15.3% (active).
Then `Cc1ccc(C(=O)N2CCC(n3nccc3NC(=O)Nc3cccc(F)c3)CC2)cn1`, with -1.64% (inactive); and `CC(=O)c1ccc(OC(=O)N2CCOCC2)cc1`, with 0.72% (inactive); and `CCCCc1nc2c(=O)[nH]c3ccccc3c2o1`, with 3.48% (inactive).
Then `COc1ccc(NC(=O)CSCc2ccc([N+](=O)[O-])cc2)cc1OC`, with 0.83% (inactive); and `O=C(Nc1ccc(F)cc1)c1cc2c(s1)CCCC2`, with 2.99% (inactive).
For `CC(C)(C)c1ccc(C(=O)NNC(=O)Cc2ccccc2)cc1`, the activation was 3.03% (inactive).
The value for `CCCNC(=O)C1(C)CCCN(Cc2c(C)nn(-c3ccccc3)c2C)C1` (configuration not stated) was 0.72% (inactive); that for `O=C(Nc1ccc2c(c1)OCCO2)c1cnccn1` was 7.89% (active); that for `CCC(C)(C(=O)NC1CCCC1)N(C(=O)CNC(C)=O)c1ccc(C)cc1` (configuration not stated) was -0.84% (inactive).
The value for `O=S(=O)(Nc1ccc2nc(-c3ccco3)[nH]c2c1)c1ccccc1` was 2.98% (inactive); that for `CCc1c(-c2ccccc2)nc(N)c(C#N)c1-c1cccs1` was 3.81% (inactive); that for `Cc1cccc(C(=O)Nc2ccccc2C(=O)NCc2cccnc2)c1` was 0.13% (inactive).
The value for `Cc1nnc(SCCCn2c(N3CCCCC3)nc3c2c(=O)[nH]c(=O)n3C)s1` was 3.13% (inactive); that for `CN(C)C(=S)N=c1ssc(=S)n1Cc1ccco1` was 16.1% (active); that for `Cc1cc(C)n2nc(C(=O)NC(C)(C)C)nc2n1` was -0.66% (inactive).
With `CCN(CC)CCNC(=O)c1sc2ncn(CC(=O)Nc3ccc(C)c(Cl)c3)c(=O)c2c1C`, the activation was 0.29% (inactive).
Then `CC(=O)c1cnc(-c2ccccc2)s1`, with -1.26% (inactive); and `COC(=O)CCSc1cc([N+](=O)[O-])cc2c1c(C1OCCS1)nn2-c1ccccc1` (configuration not stated), with 4.76% (inactive).
The value for `O=C(COc1ccc2ccc(=O)oc2c1)NCC(O)c1ccccc1` (configuration not stated) was 1.75% (inactive); that for `CCc1ccc(N(C(=O)c2csnn2)C(C(=O)NC2CCCCC2)c2ccncc2)cc1` (configuration not stated) was 8.57% (active); that for `CN(C(=O)c1cccc(NC(=O)Cc2ccc(NC(=O)C3CCCN(C(=O)C4CC4)C3)cc2)c1)C1CC1` (configuration not stated) was 0.38% (inactive).
Then `CCCCOC(=O)CNc1nnc(SCC(=O)OCC)[nH]c1=O`, with 4.67% (inactive).
As for `CC(C)c1cc(C(=O)N/N=C/C(Br)=C/c2ccccc2)n[nH]1`, the activation is 9.41% (active).
Then `C[C@H]([C@@H](O)[C@@H](O)[C@@H](C)C(C)(C)C)[C@H]1CC[C@H]2C3CC[C@H]4C[C@H](OS(=O)(=O)O)[C@@H](OS(=O)(=O)O)C[C@]4(C)[C@H]3CC[C@]12C` (some centres not stated), with -1.51% (inactive).
Then `O=C(NCCCn1ccnc1)c1cc(Br)c(Br)s1`, with 1.52% (inactive).
The value for `Cc1ccc(S(=O)(=O)N(C)c2nc3ccccc3n3c(C(C)C)nnc23)cc1` was 5.84% (inactive); that for `COc1ccc(C(O)c2nc(-c3ccc(OC)nc3)cs2)cc1` (configuration not stated) was 0.21% (inactive).
In the case of `Cc1ccc(-c2nc3ccccc3[nH]c2=O)cc1`, the activation was 8.59% (active).
For `CS(=O)(=O)c1ccc2nnn(OCC(=O)Nc3cccc(C#N)c3)c2c1`, the activation is -0.17% (inactive).
Then `CN(C(=O)CN1CCN(c2cc(-c3ccc(OCc4ccccc4)cc3)ncn2)CC1)c1ccccc1`, with -2.58% (inactive); and `COc1cccc(Nc2nc(N)c([N+](=O)[O-])c(NCc3ccco3)n2)c1`, with 12.7% (active).
Then `COc1ccc(-c2cc3nc(NCCOc4ccccc4)ccn3n2)cc1`, with 0.64% (inactive); and `COC(=O)[C@]1(Cc2ccccc2)N[C@H](CN(C)S(=O)(=O)c2ccc(OC(F)(F)F)cc2)[C@@H]2C(=O)N(Cc3ccccc3)C(=O)[C@@H]21`, with -3.69% (inactive); and `CN1CCCc2cc(C#N)c(=O)[nH]c21`, with -0.22% (inactive).
The value for `O=C(CNCCC1=CCCCC1)Nc1ccccc1N1CCCCCC1` was -0.31% (inactive).
Regarding `Cc1noc(C)c1-c1ccc2ncnc(NC(C)c3ccco3)c2c1` (configuration not stated), the activation is 10.2% (active).
Turning to `COc1ccc(/C=C/C(=O)c2c(O)cc(OC)cc2OC)cc1`, the activation was 1.23% (inactive).
Then `CNc1nc(Nc2ccc(C)c(Cl)c2)nc(N)c1[N+](=O)[O-]`, with 17.5% (active); and `O=C1[C@H]2[C@@H](c3ccc(C(F)(F)F)cc3)N[C@]3(CCCN(Cc4ccc(Cl)cc4)C3=O)[C@H]2C(=O)N1Cc1ccccc1`, with -7.53% (inactive); and `COc1cccc2cc(/C(C)=N/NC(=O)c3ccco3)oc12`, with 3.55% (inactive).
The value for `Cn1cc(S(=O)(=O)NC(c2ccccc2)c2ccccc2)c(=O)n(C)c1=O` was -1.45% (inactive).
The value for `CN(C)S(=O)(=O)c1ccc2oc(SCC(=O)Nc3ccccc3F)nc2c1` was 7.74% (active); that for `Cc1cccc(C)c1N1C(=O)CN(Cc2ccccc2)C1=S` was 2.98% (inactive); that for `NC(=S)NN=C1CCCC(C(F)(F)F)C1` (configuration not stated) was -0.39% (inactive).
As to `COc1ccc(OC)c(NC(=O)CSc2nc3cccnc3n2C)c1`, the activation is 1.38% (inactive).
The value for `CC(=O)Oc1ccc(OC(C)=O)c2c1C1C=CC2CC1` was 0.61% (inactive).
Then `CCOCCOCCC(C(=O)O)P(=O)(c1ccccc1)c1ccccc1` (configuration not stated), with -1.43% (inactive); and `CCCNC(=O)c1c(Cl)cnn1-c1ccc(C)cc1`, with 7.7% (active); and `CCc1nnc(NC(=O)CSc2nnnn2-c2cccc(C(C)=O)c2)s1`, with 0.27% (inactive).
The value for `O=[N+]([O-])c1ccc(C=Nc2ccc(Cl)cc2Cl)s1` was 9.39% (active); that for `CCC(C)c1ccc(NC(=S)N2CCCC2)cc1` (configuration not stated) was 2.31% (inactive); that for `Cc1cccc([C@@H]2[C@@H]3C(=O)N(Cc4ccccc4)C(=O)[C@@H]3[C@]3(Cc4ccc(Cl)cc4)C(=O)N(c4cccc(Cl)c4)C(=O)N23)c1` was 0.5% (inactive).
In the case of `COc1ccccc1CNC(=O)c1ccc(N(C)S(=O)(=O)c2ccc(C)cc2)cc1`, the activation is 0.45% (inactive).
The value for `CC(C)c1cc(C(=O)O)n[nH]1` was -1.31% (inactive).
The value for `Cc1ccc2cc(/C=N/Nc3ccc(C(=O)O)cc3)c(Cl)nc2c1` was 8.93% (active).
On to `O=C(O)c1ccc(N/N=C/c2ccc3ncccc3c2)cc1`, for which the activation is -3.19% (inactive).
Then `Cc1ccc(C2CC(c3cccc(C)c3)n3nc(N)nc3N2)cc1` (configuration not stated), with -0.54% (inactive); and `COCCNc1ncnc2c1ncn2[C@H]1CN(CCN2CCOCC2)C[C@@H](CO)O1`, with 0.56% (inactive).
With `CCOc1cc2[nH]c(=O)n(CCC(=O)NCc3ccc(OC)cc3)c(=O)c2cc1OCC`, the activation is 0.9% (inactive).
The value for `CSc1nc2c(c(=O)[nH]1)C(c1cccc(Cl)c1Cl)CC(=O)N2` (configuration not stated) was -1.23% (inactive); that for `CC(Sc1nc2c([nH]c3ccccc32)c(=O)n1C)c1ccccc1` (configuration not stated) was 13.8% (active).
Then `NC(c1csc(NC(=O)Nc2cccc(C(F)(F)F)c2)n1)C1CCCCC1` (configuration not stated), with 0.57% (inactive).
Then `Cn1nnnc1SCc1cc(=O)[nH]c2ccccc12`, with 0.27% (inactive); and `CCN1C[C@@H]2[C@@H]3C(=O)N(Cc4ccccc4)C(=O)[C@@H]3[C@](C)(C1=O)N2C(=O)c1ccc(C(C)(C)C)cc1`, with 1.3% (inactive).
On to `CC(Oc1ccccc1)C(=O)NN1Cc2ccccc2C1=N` (configuration not stated), for which the activation is 2.03% (inactive).
Consider `CN(C)c1ccc(NC(=S)N(CCc2ccccc2)C2CC(=O)N(c3c(Cl)cccc3Cl)C2=O)cc1` (configuration not stated), for which the activation is 0.24% (inactive).
The value for `CCOC(=O)C1CCN(C(=O)c2ccc3c(=O)n4nc(Nc5ccccc5CC)sc4nc3c2)CC1` was 0.72% (inactive); that for `COCCC(=O)Nc1ccc2c(c1)CN(C(=O)CCOC)CC2` was 0.49% (inactive).
With `Cc1noc(C)c1-c1ccc(C(=O)NCc2ccncc2)c2occc12`, the activation was 3.59% (inactive).
Then `COc1cc(/C=C2\Oc3ccc(C#Cc4ccc(O)cc4)cc3C2=O)cc(OC)c1`, with -0.08% (inactive); and `COc1ccc(-c2cc(NC(C)=O)c3ncc(-c4cc(OC)c(OC)c(OC)c4)n3c2)cn1`, with -2.13% (inactive); and `CC(=O)N1c2ccc(S(=O)(=O)N3CCCC(C(=O)Nc4cccc(F)c4)C3)cc2CC1C` (configuration not stated), with 1.26% (inactive).
Then `CCC1(CC)Cc2ccccc2-c2nc(CCl)[nH]c(=O)c21`, with 8.24% (active); and `Cc1ccc(-c2nnc(-n3nnc4ccccc43)c3ccccc23)cc1`, with 3.17% (inactive); and `O=C(Nc1ccccc1N1CCCC1)c1ccc2ccccc2c1`, with 1.86% (inactive).
Then `Cn1c(=O)n(C)c2cc(S(=O)(=O)N3CCCc4ccccc43)ccc21`, with 7.64% (active); and `CCn1c(NCCc2ccc(OC)c(OC)c2)nc2c1c(=O)n(C)c(=O)n2C`, with -0.8% (inactive).
As to `CCN1C[C@@H]2[C@@H]3C(=O)N(Cc4ccccc4)C(=O)[C@@H]3[C@](Cc3ccccc3)(C(=O)OC)N2C1=NC1CCCCC1`, the activation is 0.85% (inactive).
For `O=c1oc2ccccc2cc1-c1csc(Nc2ccc(O)cc2)n1`, the activation was 22.5% (active).
The value for `COc1ccc(C(C)(O)c2nc(-c3ccc(C)c(C)c3)cs2)cc1` (configuration not stated) was 0.79% (inactive); that for `CCc1ccc(N(CC(=O)NCc2cccnc2)S(=O)(=O)c2ccccc2)cc1` was -0.07% (inactive).
